Most compounds without a hit are left out; they make up all but 6.8% or so of the library.
KB-3-1 cytotox = kills parental KB-3-1 adenocarcinoma cells | AID 1347075 | 400,000 compounds, 1.4% hits | Potency, µM (doses to about 46.1 µM), actives largely listed as cytotoxic | KB-3-1 viability, CellTiter-Glo ATP luminescence, 72 h; also: % is scaled to controls: 0 for no effect and ±100 for the full control effect; nearly all actives have a fitted effect of over 60% in size
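72 h, 37 °C compound treatment of KB-3-1 parental cells; CellTiter-Glo added, 10 min, luminescence read. Data corrected against DMSO-only plates and normalized before curve fitting.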
PTAP TSG101 blk = blocks PTAP/TSG101 interaction to inhibit HIV-1 budding; Q99816; Fluorescence polarization, FITC-PTAP peptide / Tsg101 binding; Potency, µM (doses to about 115 µM), inactives show at the top dose activity change, negative = inhibition, most hits filed as inhibitors; 340,000 tested, under 10 active; active = well fitted inhibition curve with a large enough effect in the main read-out, with a control signal flat, not every such curve was filed as active; inconclusive = small, poorly fitted or top-dose-only effect, or effect the other way, or a change in a side signal; inactive = no such curve, though single readings can be large or run the other way; also: % of control where 0% means no effect
Target sequence (Q99816 whole entry, looked up): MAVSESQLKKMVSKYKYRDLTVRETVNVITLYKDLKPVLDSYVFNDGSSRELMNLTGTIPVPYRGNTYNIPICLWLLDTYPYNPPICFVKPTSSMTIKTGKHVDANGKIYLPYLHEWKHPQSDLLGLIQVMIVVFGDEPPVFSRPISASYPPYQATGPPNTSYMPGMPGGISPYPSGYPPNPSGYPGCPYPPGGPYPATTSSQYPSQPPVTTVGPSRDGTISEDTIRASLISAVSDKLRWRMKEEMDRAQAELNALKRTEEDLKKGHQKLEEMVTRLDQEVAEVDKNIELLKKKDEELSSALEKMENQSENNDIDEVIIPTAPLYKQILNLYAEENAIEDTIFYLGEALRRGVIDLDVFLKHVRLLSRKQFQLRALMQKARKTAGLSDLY
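Compounds were pin-transferred onto Tsg101 binding domain (10 uM final) in HEPES pH 7.5 buffer, then FITC-PTAP peptide was added at 50 nM final. After 20 min at RT, polarization reported peptide displacement across a qHTS concentration series.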
PINK1 modulator = modulators of PINK1 expression | PINK1 immunofluorescence, high-content cytometry, 24 h | Potency, µM (series often up to 76.6 µM), for the others: top-dose activation (PINK1 increase), actives largely listed as activators | 410,000 compounds, 0.2% hits | AID 624263; active = well fitted activation curve with a large enough effect; inconclusive = small, poorly fitted or top-dose-only effect; cell line not stated here; also: % of control where 0% means no effect; nearly all actives have a fitted effect of over 65% in size
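Fluorescence from anti-PINK1 antibody, together with nuclear and cell stains, was scanned on a laser-scanning cytometer. Before staining, stable-line cells were incubated 24 hours with compounds at 5 concentrations; primary antibody 12 h at 10 degrees C.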
MCF10A rereplic = DNA re-replication induction in MCF 10a cells. MCF 10A DNA re-replication, Hoechst nuclear intensity, 48 h. Potency, µM (series often up to 46.1 µM), for the others: at the highest dose activity, positive = re-replication, most hits filed as activators. 350,000 compounds, 2.9% hits; also: % of control where 0% means no effect; nearly all actives have a fitted effect of over 50% in size
KB-V1 cytotox = kills drug-selected multidrug resistant KB-V1 cells. KB-V1 MDR cells viability, CellTiter-Glo, 72 h. Potency, µM (titrated, usually from 46.1 µM), usual class: cytotoxic. 400,000 compounds, 3.4% hits. AID 1347076; also: % is scaled to controls: 0 for no effect and ±100 for the full control effect; nearly all actives have a fitted effect of over 60% in size
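Drug-selected KB-V1 cells, grown in DMEM lacking phenol red with 10% FBS, receive compound titrations; after three days at 37 degrees C, surviving cell ATP is quantified by CellTiter-Glo luminescence and responses normalized and curve-fitted.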
SW480 rereplic = DNA re-replication induction in SW480 cells | Potency, µM (series often up to 46.1 µM), inactives show top-dose re-replication activation, hits mostly activators | AID 624297 | SW480 DNA re-replication, Hoechst DNA content imaging, 48 h | 340,000 compounds, 1.8% hits; also: % of control where 0% means no effect; nearly all actives have a fitted effect of over 55% in size
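DNA re-replication was detected as more nuclei of elevated Hoechst intensity after 48 hr exposure to compound (23 nL pinned per well of 250 cells).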
* hit, by the source's call; ! = a repeat was not active; [ ] = remark or other dose. Unless noted, calls follow the shape of the dose curve; as a rule, active = well fitted curve in the direction sought with a large enough effect; inconclusive = small, poorly fitted or top-dose-only effect, or another doubt; inactive = no such curve, though single readings can be large; an effect the other way counts as inactive or inconclusive. Potency is read from the fitted curve at half-maximal effect.

For Cc1ccc2nc(C3CCCN3Cc3nc(CCC(C)C)no3)[nH]c2c1 (stereo unspecified) the results were KB-3-1 cytotox inactive, PTAP TSG101 blk -4%, PINK1 modulator 4%, MCF10A rereplic -1%, KB-V1 cytotox 6.5µM* and SW480 rereplic -4%.
For Fc1c(F)c(F)c(N/N=C/c2c[nH]c3ccccc23)c(F)c1F the results were KB-3-1 cytotox inconclusive, PTAP TSG101 blk -6%, PINK1 modulator 23%, MCF10A rereplic inconclusive, KB-V1 cytotox inactive and SW480 rereplic 10%.
`COc1cc(-c2nn3c(Cc4ccccc4)nnc3s2)cc(OC)c1OC` gave KB-3-1 cytotox inactive, PTAP TSG101 blk -14%, PINK1 modulator 1%[38.3 µM], MCF10A rereplic -3%, KB-V1 cytotox inactive and SW480 rereplic 3%.
Screening COc1ccc(C(NC(=O)CC(C)C)c2c(O)ccc3ccccc23)cc1 (stereo unspecified) returned KB-3-1 cytotox inconclusive, PTAP TSG101 blk -3%, PINK1 modulator inconclusive, MCF10A rereplic inconclusive, KB-V1 cytotox inactive and SW480 rereplic 3%.
Screening O=C(Oc1cc(=O)oc2ccccc12)c1ccccc1 returned KB-3-1 cytotox 5.2µM*, PTAP TSG101 blk -2%, PINK1 modulator 8%, MCF10A rereplic 7.3µM*, KB-V1 cytotox inactive and SW480 rereplic 4.1µM*.
CC(C)N(Cc1nc(-c2ccc(Cl)cc2)no1)C(=O)c1ccc(C(C)(C)C)cc1 was read as KB-3-1 cytotox inactive, PINK1 modulator 4% and KB-V1 cytotox inactive.
For COc1cc(NC(=O)c2ccc(C)c(Cl)c2)ccc1NC(=O)c1cc2ccccc2o1 the results were KB-3-1 cytotox inactive, PINK1 modulator 1% and KB-V1 cytotox inactive.
For COc1ccc(-c2cc3nc(-c4ccccc4)cc(N4CCCC(O)C4)n3n2)cc1 (stereo unspecified) the results were KB-3-1 cytotox inactive, PTAP TSG101 blk 0%, PINK1 modulator 1%, MCF10A rereplic 21µM*, KB-V1 cytotox inactive and SW480 rereplic inconclusive.
C=CCN(CC=C)S(=O)(=O)c1ccc(NC(=S)NC(=O)Cc2ccc(OC)cc2)cc1 was read as KB-3-1 cytotox inactive, PTAP TSG101 blk -10%, PINK1 modulator -4%[38.3 µM], MCF10A rereplic 7%, KB-V1 cytotox 21µM* and SW480 rereplic 2%.
Fc1ccc(COc2ccc(Br)cc2CNCc2ccncc2)cc1 was read as KB-3-1 cytotox inactive, PTAP TSG101 blk -12%, PINK1 modulator -3%[38.3 µM], MCF10A rereplic inconclusive, KB-V1 cytotox 2.9µM* and SW480 rereplic 20%.
Screening COc1cc(C(=O)NCCCc2nc3ccccc3n2CC(C)C)cc(OC)c1OC returned KB-3-1 cytotox inactive, PINK1 modulator 3% and KB-V1 cytotox inactive.
Fc1cc2[nH]c(=S)[nH]c2cc1Cl was read as KB-3-1 cytotox 8.2µM*, PTAP TSG101 blk -9%, PINK1 modulator -1%, MCF10A rereplic 0%, KB-V1 cytotox 3.7µM* and SW480 rereplic 6%.
Screening CCOC(=O)C(CC)(CC)C(=O)/C=C/c1ccc(Br)cc1 returned KB-3-1 cytotox 21µM*, PTAP TSG101 blk -8%, PINK1 modulator -3%, MCF10A rereplic inconclusive, KB-V1 cytotox 18µM* and SW480 rereplic inconclusive.
`CCOC(=O)c1c(NC(=O)COc2ccc(Br)cc2)sc2c1CCCC2` gave KB-3-1 cytotox inactive, PINK1 modulator 3% and KB-V1 cytotox inactive.
`N#CC1=C(SCC(=O)NCc2ccccc2)NC(=O)CC1c1ccco1` (stereo unspecified) gave KB-3-1 cytotox inactive, PTAP TSG101 blk 0%, PINK1 modulator 2%, MCF10A rereplic -7%, KB-V1 cytotox inactive and SW480 rereplic -3%.
For Cc1cc(C(=O)CSc2nnc(-c3cccc(F)c3)n2N)c(C)n1Cc1ccc2c(c1)OCO2 the results were KB-3-1 cytotox inconclusive, PTAP TSG101 blk -7%, PINK1 modulator -1%, MCF10A rereplic 5%, KB-V1 cytotox 2.6µM* and SW480 rereplic -3%.
`CCc1cc2c(=O)n(Cc3ccco3)c(SCC(=O)NCC3CCCO3)nc2s1` (stereo unspecified) gave KB-3-1 cytotox inconclusive, PTAP TSG101 blk -3%, PINK1 modulator 3%, MCF10A rereplic 3%, KB-V1 cytotox 2.6µM* and SW480 rereplic -2%.
For Cc1ccc(C)c(NC(=O)Cn2c(=O)n(Cc3ccco3)c(=O)c3oc4ccccc4c32)c1 the results were KB-3-1 cytotox inactive, PINK1 modulator 1% and KB-V1 cytotox inactive.
Screening COc1ccc(N=Cc2c(O)n(-c3ccc(OC)cc3)c(=O)c3ccccc23)cc1 returned KB-3-1 cytotox inactive, PTAP TSG101 blk 0%, PINK1 modulator inconclusive, MCF10A rereplic inconclusive, KB-V1 cytotox inactive and SW480 rereplic 20%.
`CCOc1nc(NC(=O)NS(=O)(=O)Oc2cccc(Cl)c2)nc(-c2ccccc2)n1` gave KB-3-1 cytotox 0.0016µM*!, PTAP TSG101 blk -1%, PINK1 modulator -1%, MCF10A rereplic 7%, KB-V1 cytotox inactive and SW480 rereplic 2%.
`O=C(/C=C\c1ccco1)Nc1nc(-c2ccc3ccccc3c2)cs1` gave KB-3-1 cytotox inactive, PTAP TSG101 blk -1%, PINK1 modulator 4%, MCF10A rereplic inconclusive, KB-V1 cytotox inconclusive and SW480 rereplic 4%.
For CCC(CC)NC(=O)c1cccc(Oc2ccccc2)c1 the results were KB-3-1 cytotox inactive, PTAP TSG101 blk -1%, PINK1 modulator -1%, MCF10A rereplic 2%, KB-V1 cytotox 23µM* and SW480 rereplic 9%.
For COC(=O)C1=C(C#N)NC(C)=C(C(=O)OC(C)C)C1c1cccc([N+](=O)[O-])c1 (stereo unspecified) the results were MCF10A rereplic 13% and SW480 rereplic 5%.
`CCCn1c(=N)c(S(=O)(=O)c2ccc(F)cc2)cc2c(=O)n3ccccc3nc21` gave KB-3-1 cytotox inactive, PTAP TSG101 blk 3%, PINK1 modulator 5%, MCF10A rereplic inconclusive, KB-V1 cytotox inactive and SW480 rereplic inconclusive.
Screening c1ccc2c(Nc3nnc(-c4ccncc4)s3)cccc2c1 returned KB-3-1 cytotox inactive, PTAP TSG101 blk -2%, PINK1 modulator 4%[38.3 µM], MCF10A rereplic -5%, KB-V1 cytotox 15µM* and SW480 rereplic -1%.
Screening Cc1[nH]n(-c2ccccc2)c(=O)c1/C=N/n1c(C)nc2ccccc2c1=O returned KB-3-1 cytotox inactive, PTAP TSG101 blk 1%, PINK1 modulator -2%, MCF10A rereplic 9%, KB-V1 cytotox inconclusive and SW480 rereplic inconclusive.
`O=C(Nc1ccc(N2CCCC2)cc1)c1cccc(F)c1` gave KB-3-1 cytotox inconclusive, PTAP TSG101 blk 2%, PINK1 modulator 9%, MCF10A rereplic 21%, KB-V1 cytotox inactive and SW480 rereplic 4%.
Screening O=S(=O)(O)CC(S)CS (stereo unspecified) returned MCF10A rereplic 3% and SW480 rereplic 6%.

Compound activity as filed in PubChem.
